Measured values reported in PubChem BioAssay (NCI).
About 79,000 compounds went through this panel and 15% of them were active in at least one assay; those are over-represented in the sample as a whole. The source made the active and inactive calls. Rule as the data show it: active = growth inhibition above about 70%; inactive = the rest.

How the values were obtained:
[1] = NCI Yeast Anticancer Drug Screen. Data for the rad52 strain (AID 147);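 also: 0% = growth of vehicle-treated control cultures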; settings: S. cerevisiae rad52 mutant growth inhibition, stronger effect = higher value
Procedure, shortened: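 Here a repair-compromised yeast strain receives each compound; its growth is then quantified and normalised to vehicle-only controls.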

[2] = NCI Yeast Anticancer Drug Screen. Data for the wt1 strain (AID 149);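 also: 0% = growth of vehicle-treated wt1 cultures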; settings: S. cerevisiae wt1 strain (SPY 50644) growth inhibition, stronger effect = higher value
Procedure, shortened: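 The wt1 strain was treated with compounds, and growth was compared with vehicle-treated cultures to give inhibition.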

[3] = NCI Yeast Anticancer Drug Screen. Data for the rad50EPP+ strain (AID 151);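 also: 0% = growth of vehicle-treated control cultures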; settings: S. cerevisiae rad50 mutant strain, stronger effect = higher value
Procedure, shortened: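 Read-out is yeast growth inhibition relative to vehicle; cells used were the rad50EPP+ strain.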

[4] = NCI Yeast Anticancer Drug Screen. Data for the mgt1 strain (AID 153); settings: S. cerevisiae mgt1 mutant growth inhibition, stronger effect = higher value
Procedure, shortened: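 Measured: inhibition of mgt1 yeast growth by compound, normalized to vehicle-treated cultures.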

[5] = NCI Yeast Anticancer Drug Screen. Data for the rad50 strain (AID 155);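 also: 0% = growth of vehicle-only cultures of the same strain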; settings: S. cerevisiae rad50 strain growth inhibition, stronger effect = higher value
Procedure, shortened: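 Cells are treated with compound, grown, and their growth is then scored against vehicle-only cultures of the same repair-deficient yeast strain.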

[6] = NCI Yeast Anticancer Drug Screen. Data for the mec2-1 strain (AID 157); settings: S. cerevisiae mec2-1 strain, stronger effect = higher value
Procedure, shortened: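 Using mec2-1 yeast: add compound, measure growth, express inhibition versus vehicle-treated cultures.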

[7] = NCI Yeast Anticancer Drug Screen. Data for the sgs1 mgt1 strain (AID 161);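 also: 0% = growth of cultures given vehicle only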; settings: S. cerevisiae sgs1 mgt1 strain, stronger effect = higher value
Procedure, shortened: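 Compounds are added to genetically altered yeast, and growth is compared with cultures given vehicle alone to give percent inhibition.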

[8] = NCI Yeast Anticancer Drug Screen. Data for the CLN2oe strain (AID 163);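 also: 0% = growth of vehicle-only control cultures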; settings: S. cerevisiae CLN2oe strain, stronger effect = higher value
Procedure, shortened: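 Whole-cell yeast growth assay. A strain engineered for altered cell-cycle control received compound, and inhibition relative to vehicle-treated cultures was recorded.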

[9] = NCI Yeast Anticancer Drug Screen. Data for the cln2 rad14 strain (AID 165);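 also: 0% = growth equal to vehicle treated cultures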; settings: S. cerevisiae cln2 rad14 strain, stronger effect = higher value
Procedure, shortened: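 Yeast strain cln2 rad14, bearing defects in cell cycle control and DNA repair, serves as the test system; values reflect growth inhibition compared with vehicle.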

[10] = NCI Yeast Anticancer Drug Screen. Data for the bub3 strain (AID 167); settings: S. cerevisiae bub3 mutant strain, stronger effect = higher value
Procedure, shortened: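 Part of a panel of yeast mutants defective in DNA damage repair or cell cycle regulation. Each strain is grown with compound, and inhibition is calculated relative to solvent-treated cultures.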

[11] = NCI Yeast Anticancer Drug Screen. Data for the wt2 strain (AID 169);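 also: 0% = growth of vehicle-treated yeast cultures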; settings: S. cerevisiae wt2 strain growth inhibition, stronger effect = higher value
Procedure, shortened: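 Treated yeast vs. vehicle-treated yeast: growth inhibition determined.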

[12] = NCI Yeast Anticancer Drug Screen. Data for the mlh1 strain (AID 171);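 also: 0% = growth of vehicle-treated control cultures of the same strain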; settings: S. cerevisiae mlh1 strain growth inhibition, stronger effect = higher value
Procedure, shortened: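 A yeast strain with a defined genetic lesion serves as the test organism. Cultures receive compound or vehicle, and growth is measured.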

[13] = NCI Yeast Anticancer Drug Screen. Data for the sgs1 strain (AID 173);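 also: 0% = growth of vehicle-only control cultures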; settings: S. cerevisiae sgs1 mutant, stronger effect = higher value
Procedure, shortened: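 A genetically defined yeast mutant is incubated with the test compound, and its growth is compared to that of the same strain given vehicle.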

[14] = NCI Yeast Anticancer Drug Screen. Data for the mlh1 rad18 strain (AID 175); settings: S. cerevisiae mlh1 rad18 strain growth inhibition, stronger effect = higher value
Procedure, shortened: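 Steps: expose repair-defective yeast to compound; measure growth; express inhibition against vehicle-treated controls.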

[15] = NCI Yeast Anticancer Drug Screen. Data for the rad18 strain (AID 177); settings: S. cerevisiae rad18 mutant growth inhibition, stronger effect = higher value
Procedure, shortened: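 Measured value is growth inhibition of a yeast strain bearing a DNA repair alteration, referenced to vehicle-treated cells.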

[16] = NCI Yeast Anticancer Drug Screen. Data for the rad14 strain (AID 159);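 also: 0% = growth of vehicle-treated control cultures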; settings: S. cerevisiae rad14 strain growth inhibition, stronger effect = higher value
Procedure, shortened: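 Readout: yeast growth inhibition, referenced to vehicle-only cultures. Strain bears a defined alteration in DNA damage repair.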

[17] = at 5.0 µM (retest, dose inferred, filed as 0.5)
[18] = at 50.0 µM (retest, dose inferred, filed as 5.0)

Measured: growth inhibition

O=C(NCCNCCNC(=O)c1cc(-c2ccccc2)nc2ccccc12)c1cc(-c2ccccc2)nc2ccccc12
inactive: [1]; at 1.2 µM -3% | [1]; at 3.7 µM -3% | [1]; at 11.0 µM -3% | [1]; at 33.0 µM -5% | [1]; at 100.0 µM 41% | [2]; at 1.2 µM -2% | [2]; at 3.7 µM -2% | [2]; at 11.0 µM -3% | [2]; at 33.0 µM -2% | [2]; at 100.0 µM 6% | [3]; at 1.2 µM -1% | [3]; at 3.7 µM 2% | [3]; at 11.0 µM 3% | [3]; at 33.0 µM 9% | [3]; at 100.0 µM 9% | [4]; at 1.2 µM -2% | [4]; at 3.7 µM -1% | [4]; at 11.0 µM -2% | [4]; at 33.0 µM 0% | [4]; at 100.0 µM 1% | [5]; at 1.2 µM -3% | [5]; at 3.7 µM -2% | [5]; [17] -11% | [5]; at 11.0 µM -4% | [5]; at 33.0 µM -2% | [5]; [18] 28% | [5]; at 50.0 µM 31.6% | [5]; at 100.0 µM 1% | [6]; at 1.2 µM -3% | [6]; at 3.7 µM -3% | [6]; [17] -11% | [6]; at 11.0 µM -1% | [6]; at 33.0 µM -2% | [6]; [18] 40% | [6]; at 100.0 µM 5% | [7]; [17] 9% | [7]; [18] 7% | [7]; at 50.0 µM 21.6% | [8]; at 1.2 µM -2% | [8]; at 3.7 µM -2% | [8]; at 11.0 µM -3% | [8]; at 33.0 µM -5% | [8]; at 100.0 µM 45% | [9]; [17] -4% | [9]; [18] 45% | [10]; at 1.2 µM -2% | [10]; at 3.7 µM -1% | [10]; [17] 2% | [10]; at 11.0 µM -1% | [10]; at 33.0 µM -5% | [10]; [18] 58% | [10]; at 100.0 µM -2% | [11]; at 1.2 µM -2% | [11]; at 3.7 µM -2% | [11]; at 11.0 µM -1% | [11]; at 33.0 µM -2% | [11]; at 100.0 µM 4% | [12]; at 1.2 µM -2% | [12]; at 3.7 µM 1% | [12]; at 11.0 µM -2% | [12]; at 33.0 µM -2% | [12]; at 100.0 µM -1% | [13]; at 1.2 µM -2% | [13]; at 3.7 µM 0% | [13]; at 11.0 µM 0% | [13]; at 33.0 µM 0% | [13]; at 100.0 µM 22% | [14]; [17] 7% | [14]; [18] 66% | [14]; at 50.0 µM 50.6% | [15]; at 1.2 µM -3% | [15]; at 3.7 µM -4% | [15]; at 11.0 µM -3% | [15]; at 33.0 µM -2% | [15]; at 100.0 µM -1%
active: [6]; at 50.0 µM 96.3% | [9]; at 50.0 µM 90.3% | [10]; at 50.0 µM 97.8%

O=C(O)C1CCCCC1c1c2ccc(=O)cc-2oc2cc(O)ccc12 (stereo unspecified)
inactive: [1]; at 1.2 µM 2% | [1]; at 3.7 µM -3% | [1]; at 11.0 µM 1% | [1]; at 33.0 µM 39% | [2]; at 1.2 µM -24% | [2]; at 3.7 µM -19% | [2]; at 11.0 µM -21% | [2]; at 33.0 µM 12% | [3]; at 1.2 µM 11% | [3]; at 3.7 µM 16% | [3]; at 11.0 µM 16% | [3]; at 33.0 µM 22% | [3]; at 100.0 µM 38% | [4]; at 1.2 µM 15% | [4]; at 3.7 µM 16% | [4]; at 11.0 µM 21% | [4]; at 33.0 µM 46% | [5]; at 1.2 µM 16% | [5]; at 3.7 µM 19% | [5]; [17] 52% | [5]; at 11.0 µM 9% | [5]; at 33.0 µM 28% | [6]; at 1.2 µM -3% | [6]; at 3.7 µM -1% | [6]; [17] 59% | [6]; at 11.0 µM 3% | [6]; at 33.0 µM 17% | [16]; at 1.2 µM -21% | [16]; at 3.7 µM -20% | [16]; at 11.0 µM -18% | [16]; at 33.0 µM 0% | [7]; [17] 10% | [9]; [17] 43% | [10]; at 1.2 µM 14% | [10]; at 3.7 µM 22% | [10]; [17] 44% | [10]; at 11.0 µM 27% | [10]; at 33.0 µM 55% | [11]; at 1.2 µM -20% | [11]; at 3.7 µM -18% | [11]; at 11.0 µM -7% | [11]; at 33.0 µM 15% | [12]; at 1.2 µM -26% | [12]; at 3.7 µM -21% | [12]; at 11.0 µM -16% | [12]; at 33.0 µM -1% | [13]; at 1.2 µM -17% | [13]; at 3.7 µM -15% | [13]; at 11.0 µM -15% | [13]; at 33.0 µM 13% | [14]; [17] 47% | [15]; at 1.2 µM -12% | [15]; at 3.7 µM -18% | [15]; at 11.0 µM -3% | [15]; at 33.0 µM 25%
active: [1]; at 100.0 µM 93% | [2]; at 100.0 µM 91% | [4]; at 100.0 µM 95% | [5]; [18] 95% | [5]; at 50.0 µM 86.3% | [5]; at 100.0 µM 90% | [6]; [18] 94% | [6]; at 50.0 µM 86.8% | [6]; at 100.0 µM 92% | [16]; at 100.0 µM 92% | [7]; [18] 77% | [7]; at 50.0 µM 89.5% | [9]; [18] 87% | [9]; at 50.0 µM 86.4% | [10]; [18] 88% | [10]; at 50.0 µM 86.7% | [10]; at 100.0 µM 92% | [11]; at 100.0 µM 94% | [12]; at 100.0 µM 86% | [13]; at 100.0 µM 91% | [14]; [18] 93% | [14]; at 50.0 µM 81.5% | [15]; at 100.0 µM 93%

C=C(C(=O)OC)N1C(=O)CC(C)C1=O (stereo unspecified)
inactive: [1]; at 1.2 µM 0% | [1]; at 3.7 µM 10% | [1]; at 11.0 µM 14% | [1]; at 33.0 µM 24% | [1]; at 100.0 µM 56% | [2]; at 1.2 µM 7% | [2]; at 3.7 µM 15% | [2]; at 11.0 µM 12% | [2]; at 33.0 µM 19% | [2]; at 100.0 µM 67% | [3]; at 1.2 µM -1% | [3]; at 3.7 µM 4% | [3]; at 11.0 µM 6% | [3]; at 33.0 µM 8% | [3]; at 100.0 µM -10% | [4]; at 1.2 µM 16% | [4]; at 3.7 µM 6% | [4]; at 11.0 µM 9% | [4]; at 33.0 µM 27% | [5]; at 1.2 µM 8% | [5]; at 3.7 µM 8% | [5]; [17] 14% | [5]; at 11.0 µM 13% | [5]; at 33.0 µM 14% | [5]; [18] 66% | [5]; at 100.0 µM 67% | [6]; at 1.2 µM 0% | [6]; at 3.7 µM 12% | [6]; [17] 27% | [6]; at 11.0 µM 23% | [6]; at 33.0 µM 48% | [16]; at 1.2 µM -11% | [16]; at 3.7 µM -2% | [16]; at 11.0 µM 8% | [16]; at 33.0 µM 11% | [16]; at 100.0 µM 68% | [7]; [17] 32% | [9]; [17] 6% | [9]; [18] 30% | [9]; at 50.0 µM 47.4% | [10]; at 1.2 µM 10% | [10]; at 3.7 µM 1% | [10]; [17] 21% | [10]; at 11.0 µM 9% | [10]; at 33.0 µM 25% | [11]; at 1.2 µM -41% | [11]; at 3.7 µM -26% | [11]; at 11.0 µM -17% | [11]; at 33.0 µM 50%
active: [4]; at 100.0 µM 71% | [5]; at 50.0 µM 75.5% | [6]; [18] 85% | [6]; at 50.0 µM 80.2% | [6]; at 100.0 µM 81% | [7]; [18] 81% | [7]; at 50.0 µM 77.3% | [10]; [18] 88% | [10]; at 50.0 µM 85.5% | [10]; at 100.0 µM 80% | [11]; at 100.0 µM 87%
